Assay results published in PubChem BioAssay (NCI).
Compounds without any hit were thinned out: in the full panel of roughly 79,000, 15% have a hit. Activity calls are given as the source filed them. No stated cut-off is given here; in the data, active means growth inhibition above about 70%; inactive means the rest.

Experiments:
[1] = NCI Yeast Anticancer Drug Screen. Data for the rad52 strain (AID 147);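 further: 0% = growth of vehicle-treated control cultures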; details: S. cerevisiae rad52 mutant growth inhibition, hits give high values
Method in brief: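 Here a repair-compromised yeast strain receives each compound; its growth is then quantified and normalised to vehicle-only controls.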

[2] = NCI Yeast Anticancer Drug Screen. Data for the wt1 strain (AID 149);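 further: 0% = growth of vehicle-treated wt1 cultures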; details: S. cerevisiae wt1 strain (SPY 50644) growth inhibition, hits give high values
Method in brief: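 Yeast wt1 strain exposed to compounds; growth inhibition measured relative to vehicle-treated controls.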

[3] = NCI Yeast Anticancer Drug Screen. Data for the rad50EPP+ strain (AID 151);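 further: 0% = growth of vehicle-treated control cultures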; details: S. cerevisiae rad50 mutant strain, hits give high values
Method in brief: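 Read-out is yeast growth inhibition relative to vehicle; cells used were the rad50EPP+ strain.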

[4] = NCI Yeast Anticancer Drug Screen. Data for the mgt1 strain (AID 153); details: S. cerevisiae mgt1 mutant growth inhibition, hits give high values
Method in brief: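 Measured: inhibition of mgt1 yeast growth by compound, normalized to vehicle-treated cultures.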

[5] = NCI Yeast Anticancer Drug Screen. Data for the rad50 strain (AID 155);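 further: 0% = growth of vehicle-only cultures of the same strain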; details: S. cerevisiae rad50 strain growth inhibition, hits give high values
Method in brief: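 Yeast carrying a defined DNA repair defect were exposed to test compounds, and growth was compared with vehicle-treated controls to give percent inhibition.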

[6] = NCI Yeast Anticancer Drug Screen. Data for the mec2-1 strain (AID 157); details: S. cerevisiae mec2-1 strain, hits give high values
Method in brief: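 Using mec2-1 yeast: add compound, measure growth, express inhibition versus vehicle-treated cultures.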

[7] = NCI Yeast Anticancer Drug Screen. Data for the rad14 strain (AID 159);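 further: 0% = growth of vehicle-treated control cultures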; details: S. cerevisiae rad14 strain growth inhibition, hits give high values
Method in brief: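 Yeast cells carrying a defined DNA-repair defect were exposed to compounds, and growth inhibition was calculated relative to vehicle-treated control cultures.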

[8] = NCI Yeast Anticancer Drug Screen. Data for the sgs1 mgt1 strain (AID 161);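 further: 0% = growth of cultures given vehicle only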; details: S. cerevisiae sgs1 mgt1 strain, hits give high values
Method in brief: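 Percent growth inhibition was derived by comparing compound-exposed mutant yeast with vehicle-exposed cultures. The strain carries alterations in DNA damage repair.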

[9] = NCI Yeast Anticancer Drug Screen. Data for the CLN2oe strain (AID 163);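 further: 0% = growth of vehicle-only control cultures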; details: S. cerevisiae CLN2oe strain, hits give high values
Method in brief: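 Whole-cell yeast growth assay. A strain engineered for altered cell-cycle control received compound, and inhibition relative to vehicle-treated cultures was recorded.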

[10] = NCI Yeast Anticancer Drug Screen. Data for the cln2 rad14 strain (AID 165);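 further: 0% = growth equal to vehicle treated cultures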; details: S. cerevisiae cln2 rad14 strain, hits give high values
Method in brief: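 Yeast strain cln2 rad14, bearing defects in cell cycle control and DNA repair, serves as the test system; values reflect growth inhibition compared with vehicle.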

[11] = NCI Yeast Anticancer Drug Screen. Data for the bub3 strain (AID 167); details: S. cerevisiae bub3 mutant strain, hits give high values
Method in brief: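 Compounds were applied to a genetically altered yeast strain carrying a cell-cycle control defect. Growth inhibition was scored against vehicle-treated controls.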

[12] = NCI Yeast Anticancer Drug Screen. Data for the wt2 strain (AID 169);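 further: 0% = growth of vehicle-treated yeast cultures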; details: S. cerevisiae wt2 strain growth inhibition, hits give high values
Method in brief: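 Treated yeast vs. vehicle-treated yeast: growth inhibition determined.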

[13] = NCI Yeast Anticancer Drug Screen. Data for the mlh1 strain (AID 171);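 further: 0% = growth of vehicle-treated control cultures of the same strain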; details: S. cerevisiae mlh1 strain growth inhibition, hits give high values
Method in brief: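 A yeast strain with a defined genetic lesion serves as the test organism. Cultures receive compound or vehicle, and growth is measured.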

[14] = NCI Yeast Anticancer Drug Screen. Data for the sgs1 strain (AID 173);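 further: 0% = growth of vehicle-only control cultures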; details: S. cerevisiae sgs1 mutant, hits give high values
Method in brief: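 A genetically defined yeast mutant is incubated with the test compound, and its growth is compared to that of the same strain given vehicle.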

[15] = NCI Yeast Anticancer Drug Screen. Data for the mlh1 rad18 strain (AID 175); details: S. cerevisiae mlh1 rad18 strain growth inhibition, hits give high values
Method in brief: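 Steps: expose repair-defective yeast to compound; measure growth; express inhibition against vehicle-treated controls.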

[16] = NCI Yeast Anticancer Drug Screen. Data for the rad18 strain (AID 177); details: S. cerevisiae rad18 mutant growth inhibition, hits give high values
Method in brief: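 Measured value is growth inhibition of a yeast strain bearing a DNA repair alteration, referenced to vehicle-treated cells.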

[17] = at 5.0 µM (retest, dose inferred, filed as 0.5)
[18] = at 50.0 µM (retest, dose inferred, filed as 5.0)

Measured: growth inhibition

O=C(O)c1cc2c(cc1S(=O)(=O)O)C1C(C3C2C2(Cl)C(Cl)=C(Cl)C3(Cl)C2(Cl)Cl)C2(Cl)C(Cl)=C(Cl)C1(Cl)C2(Cl)Cl (stereo unspecified)
active: [1]; at 33.0 µM 78% | [1]; at 100.0 µM 95% | [2]; at 100.0 µM 96% | [4]; at 33.0 µM 92% | [4]; at 100.0 µM 96% | [5]; [18] 96% | [5]; at 50.0 µM 96.2% | [5]; at 100.0 µM 90% | [6]; at 33.0 µM 85% | [6]; [18] 96% | [6]; at 50.0 µM 95.4% | [6]; at 100.0 µM 96% | [7]; at 33.0 µM 84% | [7]; at 100.0 µM 96% | [8]; [18] 97% | [8]; at 50.0 µM 94.4% | [9]; at 100.0 µM 88% | [10]; [18] 97% | [10]; at 50.0 µM 93.7% | [11]; at 33.0 µM 74% | [11]; [18] 98% | [11]; at 50.0 µM 94.8% | [11]; at 100.0 µM 94% | [12]; at 33.0 µM 90% | [12]; at 100.0 µM 96% | [13]; at 33.0 µM 95% | [13]; at 100.0 µM 97% | [14]; at 33.0 µM 92% | [14]; at 100.0 µM 96% | [15]; [18] 98% | [15]; at 50.0 µM 96.3% | [16]; at 33.0 µM 82% | [16]; at 100.0 µM 95%
inactive: [1]; at 1.2 µM 0% | [1]; at 3.7 µM 3% | [1]; at 11.0 µM 13% | [2]; at 1.2 µM 2% | [2]; at 3.7 µM 0% | [2]; at 11.0 µM 3% | [2]; at 33.0 µM 62% | [3]; at 1.2 µM 3% | [3]; at 3.7 µM -2% | [3]; at 11.0 µM -52% | [3]; at 33.0 µM -84% | [3]; at 100.0 µM 61% | [4]; at 1.2 µM 2% | [4]; at 3.7 µM -1% | [4]; at 11.0 µM 22% | [5]; at 1.2 µM 2% | [5]; at 3.7 µM 1% | [5]; [17] 17% | [5]; at 11.0 µM 9% | [5]; at 33.0 µM 63% | [6]; at 1.2 µM -3% | [6]; at 3.7 µM -2% | [6]; [17] 20% | [6]; at 11.0 µM 0% | [7]; at 1.2 µM 0% | [7]; at 3.7 µM 3% | [7]; at 11.0 µM 24% | [8]; [17] 37% | [9]; at 1.2 µM -4% | [9]; at 3.7 µM -5% | [9]; at 11.0 µM -11% | [9]; at 33.0 µM 51% | [10]; [17] 11% | [11]; at 1.2 µM -3% | [11]; at 3.7 µM -5% | [11]; [17] 2% | [11]; at 11.0 µM -11% | [12]; at 1.2 µM 1% | [12]; at 3.7 µM 0% | [12]; at 11.0 µM 12% | [13]; at 1.2 µM -2% | [13]; at 3.7 µM -2% | [13]; at 11.0 µM 11% | [14]; at 1.2 µM -4% | [14]; at 3.7 µM -1% | [14]; at 11.0 µM 21% | [15]; [17] 67% | [16]; at 1.2 µM -1% | [16]; at 3.7 µM -1% | [16]; at 11.0 µM -8%

Cc1ccc(S(=O)(=O)Nc2cccc3cccnc23)cc1
inactive: [1]; at 1.2 µM 10% | [1]; at 3.7 µM 14% | [1]; at 11.0 µM 25% | [1]; at 100.0 µM 52% | [2]; at 1.2 µM 15% | [2]; at 3.7 µM 14% | [2]; at 11.0 µM 18% | [2]; at 100.0 µM 39% | [3]; at 1.2 µM 16% | [3]; at 3.7 µM 17% | [3]; at 11.0 µM 16% | [3]; at 33.0 µM 62% | [3]; at 100.0 µM 66% | [4]; at 1.2 µM 14% | [4]; at 3.7 µM -5% | [4]; at 11.0 µM 25% | [5]; at 1.2 µM 15% | [5]; at 3.7 µM 25% | [5]; [17] 46% | [5]; at 11.0 µM 22% | [5]; at 50.0 µM 46% | [6]; at 1.2 µM 7% | [6]; at 3.7 µM 18% | [6]; [17] 49% | [6]; at 11.0 µM 23% | [6]; at 50.0 µM 20.2% | [6]; at 100.0 µM 60% | [7]; at 1.2 µM -19% | [7]; at 3.7 µM -16% | [7]; at 11.0 µM 16% | [7]; at 100.0 µM 56% | [8]; [17] -15% | [8]; [18] 41% | [8]; at 50.0 µM 59% | [9]; at 1.2 µM 15% | [9]; at 3.7 µM 12% | [9]; at 11.0 µM 41% | [9]; at 33.0 µM 69% | [9]; at 100.0 µM 46% | [10]; [17] 25% | [10]; [18] 54% | [10]; at 50.0 µM 48% | [11]; at 1.2 µM -11% | [11]; at 3.7 µM -14% | [11]; [17] 29% | [11]; at 11.0 µM -3% | [11]; at 33.0 µM 50% | [11]; [18] 23% | [11]; at 50.0 µM 27.7% | [11]; at 100.0 µM 15% | [12]; at 1.2 µM -13% | [12]; at 3.7 µM -5% | [12]; at 11.0 µM 8% | [12]; at 33.0 µM 53% | [12]; at 100.0 µM 59% | [13]; at 1.2 µM 14% | [13]; at 3.7 µM 3% | [13]; at 11.0 µM 9% | [13]; at 100.0 µM 62% | [14]; at 1.2 µM 1% | [14]; at 3.7 µM 4% | [14]; at 11.0 µM 44% | [14]; at 100.0 µM 63% | [15]; [17] 44% | [16]; at 1.2 µM 9% | [16]; at 3.7 µM 4% | [16]; at 11.0 µM 25%
active: [1]; at 33.0 µM 75% | [2]; at 33.0 µM 71% | [4]; at 33.0 µM 77% | [4]; at 100.0 µM 79% | [5]; at 33.0 µM 79% | [5]; [18] 97% | [5]; at 100.0 µM 84% | [6]; at 33.0 µM 79% | [6]; [18] 98% | [7]; at 33.0 µM 72% | [13]; at 33.0 µM 78% | [14]; at 33.0 µM 82% | [15]; [18] 100% | [15]; at 50.0 µM 71% | [16]; at 33.0 µM 74% | [16]; at 100.0 µM 71%
